Consider 14 molecules from PubChem BioAssay (Tox21).

Assay [1] in a line: qHTS assay to identify small molecule antagonists of the thyroid receptor (TR) signaling pathway (AID 743065). Note: series mostly up to about 70 µM; nearly all actives have a fitted effect of over 55% in size. An outline of the steps: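 GH3.TRE-Luc rat pituitary cells carrying two TR response elements driving luciferase were plated for 4 h, given compound plus 1 nM T3 (final), and incubated 23.5 h at 37 C. ONE-Glo luminescence measured reporter inhibition; CellTiter-Fluor fluorescence tracked cytotoxicity.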
(In qHTS, concentration-response curves come from the screen itself.)

Assay [2] concerns thyroid hormone receptor (rat, GH3 cells). Description: qHTS assay to identify small molecule agonists of the thyroid receptor (TR) signaling pathway (AID 743066; calls by dose curve).
Assay [3] addresses Estrogen receptor (Homo sapiens) (UniProt P03372). Briefly: qHTS assay to identify small molecule antagonists of the estrogen receptor alpha (ER-alpha) signaling pathway (AID 743069; active = well fitted curve in the direction sought with a large enough effect in the signal ratio in the repeat runs, not every such curve was filed as active; the % refers to the signal ratio). A digest of the protocol:
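HEK293 cells stably carrying an ER-alpha-UAS-bla beta-lactamase reporter were pre-cultured overnight in 2% charcoal-stripped FBS medium. Test compounds in DMSO were added together with 17beta-estradiol for 18 hr at 37C. Read-out was fluorescence after 2 hr with LiveBLAzer B/G FRET substrate at room temperature.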

A short description of assay [4]: qHTS assay to identify small molecule antagonists of the estrogen receptor alpha (ER-alpha) signaling pathway - cell viability counter screen (AID 743074; calls by dose curve; note: nearly all actives have a fitted effect of over 45% in size).
Assay [5] has as its target Estrogen receptor (Homo sapiens) (UniProt P03372). Description: qHTS assay to identify small molecule agonists of the estrogen receptor alpha (ER-alpha) signaling pathway (AID 743075; calls by dose curve).
Assay [6] shares this target. Briefly: qHTS assay to identify small molecule agonists of the estrogen receptor alpha (ER-alpha) signaling pathway using the BG1 cell line (AID 743079). Note: nearly all actives have a fitted effect of over 20% in size. Note: potency is the fitted concentration of half-maximal effect.
Assay [7] can be described thus: qHTS assay to identify small molecule antagonists of the estrogen receptor alpha (ER-alpha) signaling pathway using the BG1 cell line (AID 743080; calls by dose curve;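 note: BG1 cells stimulated with 17beta-estradiol alongside compound; series mostly up to about 70 µM; nearly all actives have a fitted effect of over 25% in size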). An outline of the steps:
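BG1-Luc-4E2 cells (endogenous full-length ER-alpha, stable 4×ERE-luciferase) were starved 5 days in phenol-red-free medium with 10% charcoal-stripped FBS, plated 24 h, then given compound plus 17beta-estradiol for 21.5 h at 37 C; ONE-Glo luminescence read after 30 min.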

Assay [8] can be described thus: qHTS assay to identify small molecule antagonists of the estrogen receptor alpha (ER-alpha) signaling pathway using the BG1 cell line - cell viability counter screen (AID 743081).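 Note: compound given together with 17beta-estradiol as the ER stimulus; series mostly up to about 70 µM; nearly all actives have a fitted effect of over 45% in size.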
Another assay deals with Aromatase (Homo sapiens) (UniProt P11511). Briefly: qHTS assay to identify aromatase inhibitors (AID 743083). Note: series mostly up to about 70 µM; nearly all actives have a fitted effect of over 55% in size.
Aromatase (Homo sapiens), sequence (P11511 whole entry, looked up): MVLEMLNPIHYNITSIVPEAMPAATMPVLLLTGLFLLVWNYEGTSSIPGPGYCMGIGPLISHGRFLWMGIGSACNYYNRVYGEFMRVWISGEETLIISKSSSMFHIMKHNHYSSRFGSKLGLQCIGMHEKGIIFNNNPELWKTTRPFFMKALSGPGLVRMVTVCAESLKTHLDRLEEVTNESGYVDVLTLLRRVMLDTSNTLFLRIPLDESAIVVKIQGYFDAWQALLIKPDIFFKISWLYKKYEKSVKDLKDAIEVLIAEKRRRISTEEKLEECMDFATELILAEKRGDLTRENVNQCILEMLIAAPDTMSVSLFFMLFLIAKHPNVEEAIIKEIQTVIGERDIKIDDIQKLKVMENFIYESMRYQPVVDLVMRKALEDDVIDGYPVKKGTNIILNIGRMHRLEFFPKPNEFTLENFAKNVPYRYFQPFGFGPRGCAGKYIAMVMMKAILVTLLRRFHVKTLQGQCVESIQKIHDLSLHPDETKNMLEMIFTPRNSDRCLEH
A short description of assay [9]: qHTS assay to identify aromatase inhibitors - cell viability counter screen (AID 743084).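 Note: cells stimulated with testosterone during compound exposure; nearly all actives have a fitted effect of over 55% in size.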
Assay [10] addresses Aryl hydrocarbon receptor (Homo sapiens) (UniProt P35869). Description: qHTS assay to identify small molecule that activate the aryl hydrocarbon receptor (AhR) signaling pathway (AID 743085).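 For activation: HG2L7.5c1 human HepG2 liver cells with stably integrated DRE-driven firefly reporter; series mostly up to about 70 µM.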 Note: nearly all actives have a fitted effect of over 15% in size. Note: potency is the fitted concentration of half-maximal effect. A digest of the protocol: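 Luminescence (ONE-Glo) from a dioxin-responsive-element luciferase reporter in HG2L7.5c1 HepG2 cells after 24 hr compound exposure at 37C; viability measured by CellTiter-Fluor fluorescence beforehand.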

Assay [11] in a line: qHTS assay to identify small molecule that activate the aryl hydrocarbon receptor (AhR) signaling pathway - cell viability counter screen (AID 743086).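 Note: HepG2 liver cells carrying the AhR DRE luciferase reporter; series mostly up to about 70 µM; nearly all actives have a fitted effect of over 45% in size.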 A digest of the protocol:
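HepG2-AhR-luc (HG2L7.5c1) cells, 4000/well, were preincubated 5 h at 37C, exposed to compound in qHTS format for 24 hr at 37C, then given CellTiter-Fluor for 30 min; viability was read as fluorescence in the reporter wells.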

In assay [12] the target is Peroxisome proliferator-activated receptor gamma (Homo sapiens) (UniProt P37231). Description: qHTS assay to identify small molecule agonists of the peroxisome proliferator-activated receptor gamma (PPARg) signaling pathway (AID 743094; active = well fitted activation curve with a large enough effect in the signal ratio in the repeat runs, not every such curve was filed as active; the % refers to the signal ratio). An outline of the steps:
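Compounds dissolved in DMSO were added to PPARg UAS-bla HEK293H cells for 17 h at 37C, and reporter expression was quantified by fluorescence intensity after 1 h with LiveBLAzer B/G FRET substrate.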

Assay [13] has the same target. Briefly: qHTS assay to identify small molecule antagonists of the peroxisome proliferator-activated receptor gamma (PPARg) signaling pathway (AID 743191; calls by dose curve; note: series mostly up to about 63 µM; nearly all actives have a fitted effect of over 30% in size). An outline of the steps:
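GeneBLAzer PPARg UAS-bla HEK293H cells carrying a UAS-driven beta-lactamase reporter were plated at 3000 cells/well, preincubated 5 h at 37C, then given compound for 17 h at 37C; LiveBLAzer B/G FRET substrate was read after 1 h at room temperature.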

The nature of assay [14]: qHTS assay for small molecule agonists of the antioxidant response element (ARE) signaling pathway (AID 743202; active = well fitted activation curve with a large enough effect in the signal ratio in the repeat runs, not every such curve was filed as active; the % refers to the signal ratio; note: potency is the fitted concentration of half-maximal effect). An outline of the steps:
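Read-out: LiveBLAzer B/G FRET substrate fluorescence after 2 h at room temperature, following 16 h compound treatment at 37 C of HepG2 cells carrying an ARE-driven beta-lactamase reporter.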

The nature of assay [15]: qHTS assay for small molecule agonists of the antioxidant response element (ARE) signaling pathway - cell viability counter screen (AID 743203; calls by dose curve; note: nearly all actives have a fitted effect of over 55% in size). An outline of the steps: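 Following 16 hrs of compound treatment at 37C, HepG2 cells with an ARE-controlled beta-lactamase gene were lysed with CellTiter-Glo. Luminescence was read after 30 min at room temperature.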
The nature of assay [16]: qHTS assay for small molecule activators of the heat shock response signaling pathway - cell viability counter screen (AID 743209). Note: nearly all actives have a fitted effect of over 50% in size. An outline of the steps: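 Readout: CellTiter-Glo luminescence, 30 min at room temperature. System: HSE-bla HeLa cells, 1500/well, plated overnight. Treatment: compounds in DMSO, 5 h at 37 C.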
Assay [17] in a line: qHTS assay for small molecule activators of the heat shock response signaling pathway (AID 743210; active = well fitted activation curve with a large enough effect in the signal ratio in the repeat runs, with a control signal flat, not every such curve was filed as active; the % refers to the signal ratio; note: series mostly up to about 63 µM). A digest of the protocol:
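HSE-bla HeLa cells (beta-lactamase reporter under heat shock response elements) were exposed to compounds for 5 h at 37 C, then loaded with LiveBLAzer B/G FRET substrate for 2.5 h at room temperature before fluorescence reading.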

Assay [18] can be described thus: qHTS assay to identify small molecule antagonists of the peroxisome proliferator-activated receptor gamma (PPARg) signaling pathway - cell viability counter screen (AID 743194). Note: nearly all actives have a fitted effect of over 55% in size. An outline of the steps: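 PPARg-UAS-bla HEK293H cells were plated, rested 5 h at 37 C, then treated with compounds plus rosiglitazone (50 nM final) for 17 h at 37 C; viability was then read by CellTiter-Glo luminescence after 30 min at room temperature.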

Results filed as inconclusive are left out. A number with no mark means an inactive call. Activity calls are given as the source filed them. Unless noted, calls come from the whole dose curve; as a rule, active = well fitted curve in the direction sought with a large enough effect in the repeat runs; inconclusive = weak or mixed curves; inactive = no such curve, though single readings can be large; an effect the other way counts as inactive or inconclusive.

Peroxisome proliferator-activated receptor gamma (Homo sapiens), sequence (P37231 whole entry, looked up): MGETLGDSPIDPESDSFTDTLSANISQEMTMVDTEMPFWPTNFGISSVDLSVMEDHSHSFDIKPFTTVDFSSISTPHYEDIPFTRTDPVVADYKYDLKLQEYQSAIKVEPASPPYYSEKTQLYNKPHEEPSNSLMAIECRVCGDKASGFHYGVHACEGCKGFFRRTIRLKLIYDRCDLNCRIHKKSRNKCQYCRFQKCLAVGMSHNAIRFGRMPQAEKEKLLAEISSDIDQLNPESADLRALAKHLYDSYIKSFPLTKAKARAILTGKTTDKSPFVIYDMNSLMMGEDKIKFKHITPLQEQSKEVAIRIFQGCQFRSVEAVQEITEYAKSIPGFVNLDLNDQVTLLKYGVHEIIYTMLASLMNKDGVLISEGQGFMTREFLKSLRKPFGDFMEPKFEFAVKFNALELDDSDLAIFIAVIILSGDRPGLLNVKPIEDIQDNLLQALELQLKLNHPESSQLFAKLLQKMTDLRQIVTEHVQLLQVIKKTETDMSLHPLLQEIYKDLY
Aryl hydrocarbon receptor (Homo sapiens), sequence (P35869 whole entry, looked up): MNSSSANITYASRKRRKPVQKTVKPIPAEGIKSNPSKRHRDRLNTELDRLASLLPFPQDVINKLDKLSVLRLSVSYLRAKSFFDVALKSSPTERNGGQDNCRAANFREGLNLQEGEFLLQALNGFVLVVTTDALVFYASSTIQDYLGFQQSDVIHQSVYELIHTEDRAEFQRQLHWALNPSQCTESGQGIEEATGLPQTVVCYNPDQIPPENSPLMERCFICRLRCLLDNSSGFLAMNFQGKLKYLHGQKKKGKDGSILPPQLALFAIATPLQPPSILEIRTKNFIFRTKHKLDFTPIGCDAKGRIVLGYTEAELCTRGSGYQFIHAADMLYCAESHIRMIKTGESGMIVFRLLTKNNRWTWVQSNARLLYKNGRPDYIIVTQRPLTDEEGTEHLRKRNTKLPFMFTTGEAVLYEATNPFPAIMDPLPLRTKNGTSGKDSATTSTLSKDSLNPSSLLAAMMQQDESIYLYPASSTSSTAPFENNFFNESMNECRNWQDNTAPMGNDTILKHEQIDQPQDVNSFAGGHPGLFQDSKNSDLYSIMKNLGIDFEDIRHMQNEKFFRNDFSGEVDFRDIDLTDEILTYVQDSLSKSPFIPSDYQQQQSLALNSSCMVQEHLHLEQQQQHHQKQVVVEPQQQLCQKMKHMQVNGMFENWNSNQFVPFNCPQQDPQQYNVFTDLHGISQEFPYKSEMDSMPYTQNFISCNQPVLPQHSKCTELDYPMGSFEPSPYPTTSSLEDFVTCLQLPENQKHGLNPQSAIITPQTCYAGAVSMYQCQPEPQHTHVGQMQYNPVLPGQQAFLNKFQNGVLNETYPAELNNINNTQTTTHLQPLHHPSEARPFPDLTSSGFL
Estrogen receptor (Homo sapiens), sequence (P03372 whole entry, looked up): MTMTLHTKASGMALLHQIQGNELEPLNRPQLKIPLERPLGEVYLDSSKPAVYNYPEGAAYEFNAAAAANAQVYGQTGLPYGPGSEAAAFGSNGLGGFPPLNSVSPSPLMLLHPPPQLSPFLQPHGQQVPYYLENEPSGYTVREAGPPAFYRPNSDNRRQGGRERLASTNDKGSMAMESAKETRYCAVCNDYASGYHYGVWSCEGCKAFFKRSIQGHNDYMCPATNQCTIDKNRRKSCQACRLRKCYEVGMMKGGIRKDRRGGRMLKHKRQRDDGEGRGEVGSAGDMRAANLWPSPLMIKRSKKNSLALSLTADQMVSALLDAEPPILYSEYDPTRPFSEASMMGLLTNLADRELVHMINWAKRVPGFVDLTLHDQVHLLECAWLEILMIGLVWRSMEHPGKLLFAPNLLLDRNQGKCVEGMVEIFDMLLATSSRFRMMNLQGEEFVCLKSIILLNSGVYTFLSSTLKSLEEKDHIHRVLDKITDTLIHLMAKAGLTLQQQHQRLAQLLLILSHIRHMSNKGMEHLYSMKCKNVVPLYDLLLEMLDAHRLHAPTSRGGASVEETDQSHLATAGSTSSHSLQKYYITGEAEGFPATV

With `CCOC(=O)c1ncn2c1CN(C)C(=O)c1cc(F)ccc1-2`, the Potency entry (in assay [1]; in assay [6]; in assay [7]; in the assay with Aromatase (Homo sapiens); in [9]; in assay [10]) was “inactive” each time. Further, the Potency result in assay [11], in assay [13] and in [14] was “inactive” throughout. Besides, the call in [2], in [3], in assay [4], in assay [5], in assay [8] and in assay [12] was inactive. Further, the call in assay [15], in assay [16] and in assay [17] was inactive.

`NCCS`: the Potency entry (in assay [1]; with Aromatase (Homo sapiens); in assay [9]; in assay [10]; in assay [11]; in [13]) was “inactive” each time. Besides, the Potency entry in [14] was “inactive”. The result in [2], in assay [4], in assay [8], in assay [12], in assay [18] and in assay [15] was inactive. The call in [16] and in assay [17] was inactive.

In the case of `O=C1CCCC(=O)O1`, the Potency entry (in assay [1]; in [6]; in [7]; in the assay with Aromatase (Homo sapiens); in assay [9]; in assay [10]) was “inactive” each time. Besides, the Potency result in [13] was “inactive”. In addition, the outcome in assay [2], in assay [3], in [5], in assay [8], in [12] and in assay [15] was inactive. Besides, the molecule was classed as inactive in [16].

Regarding `O=C(O)Cc1cn(-c2ccccc2)nc1-c1ccc(Cl)cc1`, the Potency result (in [1]; in assay [6]; in assay [7]; with Aromatase (Homo sapiens); in [9]; in [10]) was “inactive” throughout. The Potency result in assay [11] is “inactive”. Also, the outcome in assay [2], in assay [3], in assay [4], in [5], in assay [8] and in [18] was inactive. The result in [16] and in assay [17] was inactive.

On to `COc1cc2c(cc1OC)[C@@H]1CC(=O)[C@@H](CC(C)C)CN1CC2`, for which the Potency entry in [1], in assay [6], in [7], in [9], in assay [11] and in assay [13] was “inactive” each time. Besides, in assay [14], the Potency result was “inactive”. The outcome in assay [2], in assay [3], in assay [5], in assay [8], in assay [12] and in assay [18] was inactive. Besides, the outcome in assay [15], in assay [16] and in assay [17] was inactive.

Take `CC(=O)c1ccc2c(c1)Cc1ccccc1-2`: the Potency result (in assay [1]; with Aromatase (Homo sapiens); in [9]; in assay [11]; in assay [13]) was “inactive” throughout. In addition, the call in assay [2], in assay [3], in assay [4], in assay [8], in assay [12] and in [15] was inactive. The call in assay [16] and in [17] was inactive. The Potency was 24.4 µM (active) in assay [6], 54.5 µM (active) in assay [10] and 7.7 µM (active) in [14].

Consider `CC(C)=CCOC(=O)c1ccccc1`, for which the Potency result in [1] and in assay [11] was “inactive” throughout. Further, the molecule was called inactive in [2], in [4], in assay [8], in assay [15], in assay [16] and in [17].

In the case of `CCC(C)NC(N)=O` (centres undefined), the Potency entry (in [1]; in [6]; in assay [7]; with Aromatase (Homo sapiens); in [11]; in assay [14]) was “inactive” throughout. The outcome in assay [2], in assay [3], in assay [4], in assay [5], in [8] and in [12] was inactive. Also, the call in assay [15], in [16] and in assay [17] was inactive.

`CCNC(=O)C1CC(C)CCC1C(C)C` (centres undefined): the Potency result (in assay [1]; in [6]; in assay [7]; with Aromatase (Homo sapiens); in [9]; in assay [10]) was “inactive” in each case. For the same molecule, the Potency result in assay [11] and in assay [13] was “inactive” each time. Also, the molecule was called inactive in assay [2], in assay [3], in [4], in assay [5], in assay [8] and in [12]. Besides, the molecule was classed as inactive in assay [18] and in [16].

In the case of `CC(C)=O`, the Potency entry (in assay [1]; in [6]; in assay [7]; with Aromatase (Homo sapiens); in assay [9]; in assay [10]) was “inactive” throughout. Further, the Potency entry in [11] and in assay [14] was “inactive” throughout. Moreover, the result in [2], in [3], in [4], in [5], in [8] and in [12] was inactive. For the same molecule, the outcome in [18], in assay [15], in assay [16] and in [17] was inactive.

For `Cc1ccc2c(c1)OCC(=O)CO2`, the Potency entry (in assay [1]; in [7]; with Aromatase (Homo sapiens); in assay [9]; in assay [10]; in [11]) was “inactive” throughout. The Potency entry in assay [13] and in assay [14] was “inactive” throughout. In addition, the molecule was classed as inactive in assay [2], in assay [3], in [4], in [5], in assay [8] and in assay [12]. The call in assay [18], in [16] and in [17] was inactive.

As for `CNS(=O)(=O)CCc1ccc2[nH]cc(C3CCN(C)CC3)c2c1`, the Potency entry (in [1]; in assay [6]; in assay [7]; with Aromatase (Homo sapiens); in [9]; in assay [10]) was “inactive” each time. Further, the Potency result in [11] and in assay [14] was “inactive” in each case. In addition, the call in [2], in [3], in [5], in assay [8], in assay [12] and in assay [15] was inactive. Moreover, in [16], the molecule was called inactive.

As for `CCC(CC)CO`, the Potency result (in assay [1]; in assay [6]; in [7]; with Aromatase (Homo sapiens); in [9]; in [10]) was “inactive” in each case. Further, the Potency result in [11], in assay [13] and in [14] was “inactive” each time. For the same molecule, the outcome in assay [2], in assay [3], in [4], in assay [5], in [8] and in assay [12] was inactive. Moreover, the outcome in assay [16] and in assay [17] was inactive.

For `CC(=O)c1sc(C)nc1C`, the Potency entry (in assay [1]; with Aromatase (Homo sapiens); in [9]; in assay [10]; in assay [11]; in assay [13]) was “inactive” throughout. For the same molecule, the Potency entry in [14] was “inactive”. Moreover, the call in [2], in assay [4], in [8], in [12], in assay [18] and in assay [15] was inactive. The call in [16] was inactive.
